This passage reports Potency and outcome results from PubChem BioAssay (NCATS).

Inconclusive results are not listed. Active and inactive are the calls of the source. Calls follow the shape of the dose curve; as a rule, active = well fitted inhibition curve with a large enough effect; inconclusive = small, poorly fitted or top-dose-only effect; inactive = flat fitted curve, though single readings scatter.

Assay in all cases: qHTS profiling for inhibitors of Plasmodium falciparum proliferation (AID 504749); also: nearly all actives have a fitted effect of over 60% in size
Holding throughout (conditions): P. falciparum in erythrocytes, SYBR Green DNA, 72 h; series mostly up to 28.7 µM
On the technique in general: In qHTS, concentration-response curves come from the screen itself.

For one experiment, the system named is CP211. In outline: (§1)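 Parasite proliferation within erythrocytes, 72 h exposure. Endpoint: SYBR Green I fluorescence after overnight lysis at room temperature. Controls: 0.29 uM artemisinin, DMSO.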
A further experiment concerns CP215. The method, boiled down:
as §1

The subject of another experiment is CP217. The method, boiled down: as §1
The subject of a further experiment is CP237. In outline: as §1
The next experiment concerns CP238. In outline: as §1
The next experiment deals with CP247. The method, boiled down: as §1
For a further experiment, the system named is CP250. In outline:
as §1

The next experiment concerns CP252. The method, boiled down: as §1
Another experiment relates to CP256. The method, boiled down: as §1
A further experiment relates to CP260. In outline:
as §1

The next experiment has as its system CP262. The method, boiled down: as §1
The next experiment deals with CP265. In outline:
as §1

The test system of the next experiment is CP268. In outline: as §1
The next experiment deals with CP269. In outline: as §1
The test system of the next experiment is CP286. In outline:
as §1

For a further experiment, the system named is CP291. The method, boiled down: as §1
For the next experiment, the system named is CP297. In outline: as §1
The test system of the next experiment is CP305. In outline: as §1
The next experiment deals with CP315. The method, boiled down: as §1
The subject of the next experiment is CP266. In outline: as §1
Potency is read from the fitted curve at half-maximal effect.

Turning to `CC(C)C[C@H](NC(=O)[C@@H](O)[C@H](N)Cc1ccccc1)C(=O)O`, the Potency in the experiment with CP211 was 6.01 µM (active); in the experiment on CP215, 6.75 µM (active); in the experiment on CP217, 6.31 µM (active); in the experiment on CP237, 4.47 µM (active); in the experiment with CP238, 12.6 µM (active); with CP247, 6.31 µM (active). Moreover, the Potency was 10 µM (active) in the experiment on CP250; 6.31 µM (active) in the experiment on CP252; 5.62 µM (active) in the experiment on CP256; 4.47 µM (active) with CP260; 11.2 µM (active) in the experiment with CP265; 13.5 µM (active) with CP268. The Potency with CP269 was 9.53 µM (active); in the experiment on CP286 it was 5.01 µM (active); in the experiment on CP291, 5.36 µM (active); in the experiment on CP297, 8.49 µM (active); with CP305, 6.01 µM (active); with CP315, 12 µM (active). Also, in the experiment on CP262, the Potency result was “inactive”.
Regarding `Cc1[nH]c(=O)c(C#N)cc1-c1ccc2nccn2c1`, the Potency result with CP211, in the experiment with CP215, in the experiment with CP217, in the experiment on CP237, in the experiment on CP238 and in the experiment on CP247 was “inactive” in each case. For the same compound, the Potency result in the experiment on CP250, in the experiment on CP252, in the experiment with CP256, with CP260, with CP262 and in the experiment on CP265 was “inactive” throughout. Also, the Potency entry in the experiment with CP268, with CP269, in the experiment on CP286, with CP291, in the experiment with CP297 and in the experiment on CP305 was “inactive” each time. In the experiment on CP315, the Potency result was “inactive”. For the same compound, in the experiment with CP266, the result was inactive.
Take `NS(=O)(=O)c1cc2c(cc1Cl)NC=NS2(=O)=O`: the Potency result in the experiment on CP211, with CP215, in the experiment with CP217, in the experiment on CP237, in the experiment on CP238 and with CP247 was “inactive” throughout. In addition, the Potency result in the experiment with CP250, with CP252, in the experiment on CP256, with CP260, with CP262 and with CP265 was “inactive” throughout. Moreover, the Potency entry with CP268, in the experiment on CP269, in the experiment with CP286, with CP291, with CP297 and with CP305 was “inactive” in each case. Besides, the Potency result in the experiment with CP315 was “inactive”. Also, in the experiment with CP266, the result was inactive.
Regarding `Clc1cccc(Cl)c1NC1=NCCN1`, the Potency result with CP211, in the experiment with CP215, in the experiment with CP217, in the experiment on CP237, in the experiment on CP238 and in the experiment on CP247 was “inactive” throughout. Moreover, the Potency entry in the experiment with CP250, in the experiment with CP252, with CP256, with CP260, with CP262 and in the experiment on CP265 was “inactive” throughout. Besides, the Potency result with CP268, in the experiment on CP269, in the experiment with CP286, in the experiment on CP291, in the experiment on CP297 and with CP305 was “inactive” in each case. The Potency entry in the experiment on CP315 was “inactive”. In the experiment with CP266, the outcome was inactive.
On to `O=NN(CCCl)C(=O)NCCCl`, for which the Potency result in the experiment with CP211, with CP215, in the experiment with CP217, in the experiment with CP237, with CP238 and in the experiment on CP247 was “inactive” throughout. Besides, the Potency entry with CP250, in the experiment with CP252, in the experiment on CP256, in the experiment on CP260, in the experiment with CP262 and with CP265 was “inactive” in each case. The Potency result with CP268, with CP269, in the experiment with CP291, in the experiment with CP297, in the experiment with CP305 and with CP315 was “inactive” throughout. Also, in the experiment on CP266, the result was inactive.
On to `O=c1[nH]cnc2[nH]ncc12`, for which the Potency result in the experiment on CP211, with CP215, with CP217, in the experiment with CP237, in the experiment on CP238 and in the experiment on CP247 was “inactive” in each case. The Potency entry in the experiment on CP250, in the experiment with CP252, in the experiment with CP256, in the experiment with CP260, with CP262 and with CP265 was “inactive” throughout. Moreover, the Potency entry in the experiment on CP268, with CP269, in the experiment on CP286, in the experiment on CP291, with CP297 and with CP305 was “inactive” each time. Besides, in the experiment on CP315, the Potency result was “inactive”. In addition, the compound was classed as inactive with CP266.
On to `N#Cc1ccc(C(c2ccc(C#N)cc2)n2cncn2)cc1`, for which the Potency result in the experiment on CP211, in the experiment on CP215, in the experiment on CP217, in the experiment on CP237, in the experiment with CP238 and with CP247 was “inactive” each time. Moreover, the Potency result with CP250, in the experiment with CP252, in the experiment with CP256, with CP260, with CP262 and in the experiment on CP265 was “inactive” in each case. In addition, the Potency result with CP268, in the experiment on CP269, in the experiment with CP286, with CP291, in the experiment with CP297 and in the experiment with CP305 was “inactive” each time. The Potency result in the experiment on CP315 was “inactive”. Also, the call in the experiment on CP266 was inactive.
In the case of `NC(=O)c1cnccn1`, the Potency entry in the experiment on CP211, in the experiment with CP215, in the experiment with CP217, in the experiment on CP237, in the experiment with CP238 and with CP247 was “inactive” throughout. For the same compound, the Potency result in the experiment with CP250, in the experiment with CP252, in the experiment with CP256, with CP260, in the experiment with CP262 and in the experiment with CP265 was “inactive” in each case. Also, the Potency entry in the experiment on CP268, in the experiment with CP269, in the experiment with CP286, in the experiment with CP291, in the experiment with CP297 and with CP305 was “inactive” throughout. Moreover, in the experiment on CP315, the Potency entry is “inactive”. Moreover, the compound was called inactive in the experiment with CP266.
`CC(C)NCC(O)COc1ccc(COCCOC(C)C)cc1` (stereo unspecified): the Potency entry in the experiment on CP211, with CP215, in the experiment on CP217, with CP237, in the experiment with CP238 and in the experiment with CP247 was “inactive” throughout. Besides, the Potency entry in the experiment on CP250, with CP252, in the experiment with CP256, in the experiment with CP262, with CP265 and in the experiment on CP268 was “inactive” each time. Besides, the Potency entry in the experiment on CP269, in the experiment on CP286, in the experiment on CP291, in the experiment with CP297, in the experiment with CP305 and in the experiment on CP315 was “inactive” each time. For the same compound, the result with CP266 was inactive.
For `N=c1nc(N2CCCCC2)cc(N)n1O`, the Potency entry with CP211, in the experiment with CP215, in the experiment with CP217, in the experiment on CP237, with CP238 and with CP247 was “inactive” throughout. Also, the Potency result in the experiment on CP250, with CP252, with CP256, in the experiment with CP260, with CP262 and in the experiment with CP265 was “inactive” each time. Also, the Potency entry in the experiment with CP268, in the experiment with CP269, in the experiment with CP286, with CP291, with CP297 and in the experiment with CP305 was “inactive” each time. Besides, the Potency result in the experiment on CP315 was “inactive”. In addition, the compound was classed as inactive with CP266.
`NCCCC(N)(C(=O)O)C(F)F` (stereo unspecified): the Potency result in the experiment with CP211, in the experiment with CP215, in the experiment with CP217, in the experiment with CP237, in the experiment with CP238 and with CP247 was “inactive” in each case. Further, the Potency result with CP250, in the experiment with CP252, in the experiment with CP256, in the experiment with CP260, with CP262 and in the experiment with CP265 was “inactive” each time. Further, the Potency entry in the experiment with CP268, in the experiment on CP269, with CP286, with CP291, with CP297 and in the experiment on CP305 was “inactive” throughout. Moreover, the Potency result in the experiment with CP315 is “inactive”. Also, in the experiment on CP266, the outcome was inactive.
With `CCc1ccc(CCOc2ccc(CC3SC(=O)NC3=O)cc2)nc1` (stereo unspecified), the Potency entry in the experiment with CP211, in the experiment with CP215, with CP217, in the experiment with CP237, in the experiment on CP238 and in the experiment on CP250 was “inactive” throughout. The Potency entry in the experiment with CP252, in the experiment on CP256, in the experiment on CP260, in the experiment on CP262, in the experiment on CP265 and with CP268 was “inactive” throughout. Further, the Potency result in the experiment with CP269, with CP286, in the experiment with CP291, in the experiment on CP297, in the experiment on CP305 and with CP315 was “inactive” in each case. Further, the result with CP266 was inactive.
Regarding `CN1CCN(CCCN2c3ccccc3Sc3ccc(C(F)(F)F)cc32)CC1`, the Potency in the experiment with CP237 is 12.6 µM (active); in the experiment on CP238, 3.16 µM (active); with CP250 it was 8.91 µM (active); in the experiment with CP252, 14.1 µM (active); in the experiment on CP260, 10 µM (active); in the experiment with CP269, 15.1 µM (active). Moreover, the Potency in the experiment on CP286 was 12.6 µM (active).
For `CCOC(=O)C1=C[C@@]2(CC)CCCN3CCc4c(n1c1ccccc41)[C@H]32`, the Potency was 13.5 µM (active) in the experiment on CP211; 10.7 µM (active) in the experiment with CP215; 12 µM (active) with CP262; 10.7 µM (active) in the experiment with CP268; 10.7 µM (active) with CP269; 13.5 µM (active) in the experiment with CP291. Moreover, the results for the Potency in the experiment on CP297 and in the experiment on CP305 were 12 µM (active) and 13.5 µM (active), respectively.
